# ± gives the standard deviation.
# What was measured:
# Conditions in all cases: modulator concentration 10 µM
# [1] = tested on: RAW-Dual (murine macrophage reporter line); assay: NF-kB reporter (SEAP) activity fold change vs agonist alone; higher = enhanced NF-kB activity
# How it was run: (§1)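 RAW-Dual murine macrophage reporter cells were plated at 50 000 per well in 384-well plates, pin-transferred compound to 10 μM final, and pre-incubated for 1 hour at 37 °C before a PRR agonist was added and the cells incubated overnight. NF-κB activity was read from supernatant SEAP with QUANTI-Blue at 620 nm absorbance, and IRF activity from Lucia luciferase with QUANTI-Luc by luminescence. Each signal was expressed as fold change by dividing by the mean agonist-only control on the same plate. Two replicate plates were averaged, with errors obtained by propagation.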
# [2] = tested on: RAW-Dual (murine macrophage reporter line); assay: IRF reporter (Lucia luciferase) activity fold change vs agonist alone; higher = enhanced IRF activity
# How it was run: as §1
# [3] = tested on: RAW-Dual (murine macrophage reporter line); assay: viability score (confluency relative to resting cells, overnight) (fraction); higher = more viable, active = viable (0.7 or more)
# How it was run: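 A compound met the cutoff when both of two confluency masks exceeded 70% of resting cells. Those masks were made with IncuCyte software from IncuCyte images of RAW-Dual macrophages treated overnight at 10 μM final. This is the basis of the viability score, which is confluency relative to resting cells.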
# [4] = agonist: CpG ODN 1826 0.5 ug/mL
Structure (SMILES),"NF-kB reporter [1, 4]",NF-kB reporter ([1]; agonist: LPS 0.1 ug/mL),NF-kB reporter ([1]; agonist: MPLA […]),IRF reporter ([2]; agonist: 3'3'-cGAMP 10 ug/mL),IRF reporter ([2]; agonist: LPS 0.1 ug/mL),IRF reporter ([2]; agonist: MPLA […]),viability score [3]
O=C(COc1ccccc1)N1CCCC1Cn1nccn1 (configuration not stated),0.962 ± 0.09,0.951 ± 0.077,0.923 ± 0.1,0.904 ± 0.049,1.17 ± 0.1,1.06 ± 0.25,0.975 (active)
Cc1cc2c(C)cc[n+](CCCS(=O)(=O)[O-])c2cc1C,0.942 ± 0.078,1.05 ± 0.066,0.918 ± 0.059,0.946 ± 0.038,1.42 ± 0.09,1.3 ± 0.22,1 (active)
O=C(CCc1csc(NC(=O)c2ccco2)n1)Nc1ccc(Cl)cc1,0.9 ± 0.069,0.87 ± 0.071,0.973 ± 0.097,0.883 ± 0.045,1.44 ± 0.23,1.55 ± 0.43,0.974 (active)
O=C(C1COCC(=O)N1Cc1ccccc1)N1CCN(c2cccc(Cl)c2)CC1 (configuration not stated),1.01 ± 0.05,1.09 ± 0.089,1.08 ± 0.064,1.01 ± 0.051,1.24 ± 0.075,1.29 ± 0.11,1.01 (active)
NC[C@@H]1O[C@H](O[C@@H]2[C@@H](CO)OC(O[C@@H]3[C@@H](O)[C@H](N)C[C@H](N)[C@H]3O[C@H]3O[C@H](CN)[C@@H](O)[C@H](O)[C@H]3N)[C@@H]2O)[C@H](N)[C@@H](O)[C@@H]1O.O=S(=O)(O)O (some centres not stated),0.993 ± 0.074,1.01 ± 0.091,0.983 ± 0.025,0.908 ± 0.09,1.02 ± 0.081,1.11 ± 0.12,1 (active)
COC(CNC(=O)C(C)(C)Oc1ccc(Cl)cc1)c1cccc(F)c1 (configuration not stated),1.27 ± 0.39,1.07 ± 0.055,1.14 ± 0.081,0.96 ± 0.035,0.959 ± 0.16,1.04 ± 0.18,0.973 (active)
O=Cc1c[nH]c2ccccc12,0.913 ± 0.2,1.5 ± 0.14,1.4 ± 0.23,0.982 ± 0.04,1.25 ± 0.26,1.54 ± 0.16,0.985 (active)
O=S(=O)(c1ccc(Cl)cc1)N1CCN(C2CC3CCC2C3)CC1 (configuration not stated),0.926 ± 0.062,0.994 ± 0.061,0.972 ± 0.068,1.02 ± 0.037,1.42 ± 0.14,1.24 ± 0.13,0.984 (active)
CN(C)CC#CCNC(=O)Nc1ccc(C(F)(F)F)cc1,0.935 ± 0.33,0.899 ± 0.045,0.874 ± 0.058,0.425 ± 0.016,1.06 ± 0.22,1.22 ± 0.13,1 (active)
Cl.Cn1c(=N)n(CC(O)c2ccco2)c2ccccc21 (configuration not stated),1.05 ± 0.061,1.09 ± 0.077,0.969 ± 0.069,1.22 ± 0.04,1.46 ± 0.21,1.3 ± 0.18,0.992 (active)
O=C(CC1Sc2ccccc2NC1=O)Nc1ccccc1 (configuration not stated),0.945 ± 0.084,0.877 ± 0.071,1.03 ± 0.18,0.754 ± 0.11,1.32 ± 0.29,1.41 ± 0.38,1.02 (active)
CN1CCN(C(c2ccccc2)c2ccccc2)CC1.Cl.Cl,0.727 ± 0.12,0.833 ± 0.21,0.89 ± 0.05,0.701 ± 0.023,1.25 ± 0.29,1.03 ± 0.084,0.985 (active)
CCOc1nc2cccc(C(=O)O)c2n1Cc1ccc(-c2ccccc2-c2nnn[nH]2)cc1 [Prestw-1258],1.29 ± 0.26,1.16 ± 0.11,0.925 ± 0.074,0.918 ± 0.029,0.914 ± 0.093,1.14 ± 0.14,0.995 (active)
COC(=O)CNC(c1ccccc1)c1cc(Br)ccc1NC(=O)c1ccccc1Br (configuration not stated),0.826 ± 0.07,0.777 ± 0.041,1.52 ± 0.053,0.632 ± 0.035,1.1 ± 0.14,1.52 ± 0.22,0.988 (active)
O=S1(=O)Nc2c(ccc3cccnc23)-c2ccccc21,0.603 ± 0.086,1.38 ± 0.1,2.34 ± 0.22,15 ± 0.57,0.755 ± 0.23,0.29 ± 0.079,0.671 (inactive)
CNC(=O)c1cc(Oc2ccc(NC(=O)Nc3ccc(Cl)c(C(F)(F)F)c3)cc2)ccn1.Cc1ccc(S(=O)(=O)O)cc1,0.448 ± 0.038,0.8 ± 0.048,0.791 ± 0.072,0.246 ± 0.019,0.575 ± 0.047,0.513 ± 0.069,1.01 (active)
CCC(=O)Nc1ccc(C(=O)NN=Cc2ccc(C#N)cc2)cc1,1.04 ± 0.094,1.03 ± 0.081,0.913 ± 0.064,0.972 ± 0.03,1.53 ± 0.22,1.11 ± 0.23,1.01 (active)
NC(=O)c1cccnc1,0.89 ± 0.16,0.878 ± 0.33,1.03 ± 0.13,0.912 ± 0.034,0.984 ± 0.22,0.934 ± 0.14,1 (active)
CCOC(=O)C1=C(C)NC(C)=C(C(=O)OC)C1c1ccccc1 (configuration not stated),0.884 ± 0.1,0.831 ± 0.057,1.63 ± 0.059,0.609 ± 0.085,0.896 ± 0.037,0.79 ± 0.06,0.946 (active)
O=C(Nc1ccon1)C1CN(C(=O)COc2ccccc2F)C1,1.08 ± 0.18,1.07 ± 0.14,1.04 ± 0.1,1.06 ± 0.042,1.25 ± 0.24,1.33 ± 0.2,0.992 (active)
O=C(c1ccc(Cl)cc1)c1ccc(N2CCCCC2)c([N+](=O)[O-])c1,1 ± 0.17,1.11 ± 0.15,1.01 ± 0.097,0.957 ± 0.064,1.27 ± 0.27,1.33 ± 0.27,0.998 (active)
CC1CCc2nnc(OCC3CCCN3C)cc2C1 (configuration not stated),0.837 ± 0.051,0.793 ± 0.11,0.99 ± 0.059,0.972 ± 0.061,1.19 ± 0.25,1.22 ± 0.48,0.996 (active)
COC(CNS(=O)(=O)c1ccccc1Br)c1ccc(Cl)s1 (configuration not stated),0.968 ± 0.32,1.08 ± 0.1,1.07 ± 0.071,1.18 ± 0.039,1.01 ± 0.12,1.21 ± 0.24,0.959 (active)
Cl.O=C1NCC2(CCN(CCc3ccccc3)CC2)O1,0.582 ± 0.028,0.641 ± 0.054,0.798 ± 0.082,0.672 ± 0.042,1.54 ± 0.26,1.78 ± 0.51,0.816 (active)
CC(C)n1cnc(S(=O)(=O)N2CCC(S(=O)(=O)c3nccn3C)CC2)c1,0.36 ± 0.028,0.842 ± 0.067,0.663 ± 0.048,0.935 ± 0.026,1.34 ± 0.14,1.14 ± 0.084,0.878 (active)
CCN(CC)c1ccc(C2Nc3ccccc3-c3nnc(SC)nc3O2)c(OC)c1 (configuration not stated),0.889 ± 0.07,0.986 ± 0.066,0.985 ± 0.059,0.954 ± 0.024,1.39 ± 0.24,0.87 ± 0.076,1.01 (active)
